Data reported in PubChem BioAssay AID1159580 (chemical genetic matrix, 2015).
In all, about 5,500 compounds went through this assay and about 2,000 (36%) were called active. Not shown: some 18% with an inconclusive outcome. Rule as the data show it: active = normalized growth mostly below about 0.91 (no sharp cut-off); inconclusive = no clear call, values can overlap the other calls; inactive = mostly above about 0.92. This is one part of the list.

Assay: chemical genetic growth profiling, strain panel (AID 1159580);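 also: tested at 20 µM; growth read once vehicle control cultures reached saturation at 30 °C; 1 = growth at the plate median or of vehicle wells; lower values mean less growth of the strain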
Conditions: growth OD

Measured: normalized growth

O=C(Nc1ccccc1)Nc1ccccc1
inactive: S. cerevisiae deletion strains, locus YKL009W, strain mrt4, active compounds read low 0.956 | S. cerevisiae deletion strains, locus YKL068W, active compounds read low 0.975 | S. cerevisiae deletion strains, locus YKL085W, strain MDH1 (second series), active compounds read low 0.979 | S. cerevisiae deletion strains, locus YKL085W, strain MDH1, active compounds read low 0.979 | S. cerevisiae deletion strains, locus YKL160W, strain elf1, active compounds read low 0.95 | S. cerevisiae deletion strains, locus YKR001C, strain vps1, active compounds read low 0.97 | S. cerevisiae deletion strains, locus YKR026C, strain gcn3, active compounds read low 0.967 | S. cerevisiae deletion strains, locus YKR091W, strain srl3, active compounds read low 0.962 | S. cerevisiae deletion strains, locus YLL001W, strain dnm1, active compounds read low 0.982 | S. cerevisiae deletion strains, locus YLL026W, active compounds read low 0.958 | S. cerevisiae deletion strains, locus YLL041C, strain sdh2, active compounds read low 0.982 | S. cerevisiae deletion strains, locus YLR027C, strain aat2, active compounds read low 0.944 | S. cerevisiae deletion strains, locus YLR058C, strain SHM2, active compounds read low 0.99 | S. cerevisiae deletion strains, locus YLR102C, strain apc9, active compounds read low 0.98 | S. cerevisiae deletion strains, locus YLR113W, strain HOG1, active compounds read low 1.01 | S. cerevisiae deletion strains, locus YLR221C, strain rsa3, active compounds read low 0.957 | S. cerevisiae deletion strains, locus YLR258W, strain gsy2, active compounds read low 0.974 | S. cerevisiae deletion strains, locus YLR262C, strain YPT6 (second series), active compounds read low 0.96 | S. cerevisiae deletion strains, locus YLR262C, strain YPT6, active compounds read low 1.34 | S. cerevisiae deletion strains, locus YLR268W, strain sec22, active compounds read low 0.989 | S. cerevisiae deletion strains, locus YLR320W, strain mms22, active compounds read low 0.99 | S. cerevisiae deletion strains, locus YLR342W, strain FKS1 (second series), active compounds read low 0.991 | S. cerevisiae deletion strains, locus YLR342W, strain FKS1, active compounds read low 0.972 | S. cerevisiae deletion strains, locus YLR357W, strain rsc2, active compounds read low 0.96 | S. cerevisiae deletion strains, locus YLR370C, strain arc18, active compounds read low 0.932 | S. cerevisiae deletion strains, locus YLR371W, strain rom2, active compounds read low 0.944 | S. cerevisiae deletion strains, locus YLR384C, strain iki3, active compounds read low 0.967 | S. cerevisiae deletion strains, locus YLR418C, strain cdc73, active compounds read low 1.06 | S. cerevisiae deletion strains, locus YML016C, strain PPZ1, active compounds read low 0.991 | S. cerevisiae deletion strains, locus YML032C, strain rad52, active compounds read low 0.98 | S. cerevisiae deletion strains, locus YML120C, strain ndi1, active compounds read low 0.98 | S. cerevisiae deletion strains, locus YML124C, strain tub3, active compounds read low 0.971 | S. cerevisiae deletion strains, locus YMR058W, strain fet3, active compounds read low 0.946 | S. cerevisiae deletion strains, locus YMR078C, strain ctf18, active compounds read low 0.981 | S. cerevisiae deletion strains, locus YMR125W, strain sto1, active compounds read low 0.949 | S. cerevisiae deletion strains, locus YMR129W, active compounds read low 0.959 | S. cerevisiae deletion strains, locus YMR205C, strain PFK2, active compounds read low 0.984 | S. cerevisiae deletion strains, locus YMR223W, strain ubp8, active compounds read low 0.976 | S. cerevisiae deletion strains, locus YMR231W, strain pep5, active compounds read low 0.99 | S. cerevisiae deletion strains, locus YMR263W, strain SAP30, active compounds read low 1 | S. cerevisiae deletion strains, locus YMR307W, strain GAS1, active compounds read low 1.34 | S. cerevisiae deletion strains, locus YNL067W, strain RPL9B, active compounds read low 0.996 | S. cerevisiae deletion strains, locus YNL071W, strain lat1, active compounds read low 0.965 | S. cerevisiae deletion strains, locus YNL128W, strain TEP1, active compounds read low 1 | S. cerevisiae deletion strains, locus YNL183C, strain NPR1, active compounds read low 0.949 | S. cerevisiae deletion strains, locus YNL209W, strain ssb2, active compounds read low 0.966 | S. cerevisiae deletion strains, locus YNL233W, strain BNI4, active compounds read low 1.05 | S. cerevisiae deletion strains, locus YNL248C, strain rpa49, active compounds read low 0.921 | S. cerevisiae deletion strains, locus YNL250W, strain rad50, active compounds read low 0.973 | S. cerevisiae deletion strains, locus YNL271C, strain bni1, active compounds read low 0.978 | S. cerevisiae deletion strains, locus YNL298W, strain CLA4, active compounds read low 1.02 | S. cerevisiae deletion strains, locus YNL307C, strain MCK1, active compounds read low 0.985 | S. cerevisiae deletion strains, locus YNL322C, strain KRE1 (second series), active compounds read low 0.965 | S. cerevisiae deletion strains, locus YNR049C, strain mso1, active compounds read low 0.95 | S. cerevisiae deletion strains, locus YNR052C, strain pop2, active compounds read low 0.993 | S. cerevisiae deletion strains, locus YOL012C, strain htz1 0.934 | S. cerevisiae deletion strains, locus YOL147C, strain pex11, active compounds read low 0.978 | S. cerevisiae deletion strains, locus YOR001W, strain rrp6, active compounds read low 0.957 | S. cerevisiae deletion strains, locus YOR061W, strain CKA2, active compounds read low 1.02 | S. cerevisiae deletion strains, locus YOR069W, strain VPS5, active compounds read low 1 | S. cerevisiae deletion strains, locus YOR070C, strain gyp1, active compounds read low 0.977 | S. cerevisiae deletion strains, locus YOR080W, strain dia2, active compounds read low 0.963 | S. cerevisiae deletion strains, locus YOR083W, strain WHI5, active compounds read low 0.959 | S. cerevisiae deletion strains, locus YOR106W, strain vam3, active compounds read low 0.902 | S. cerevisiae deletion strains, locus YOR136W, strain idh2, active compounds read low 0.996 | S. cerevisiae deletion strains, locus YOR144C, strain elg1, active compounds read low 0.97 | S. cerevisiae deletion strains, locus YOR184W, strain ser1, active compounds read low 1.03 | S. cerevisiae deletion strains, locus YOR231W, strain MKK1, active compounds read low 1.01 | S. cerevisiae deletion strains, locus YOR265W, strain rbl2, active compounds read low 0.964 | S. cerevisiae deletion strains, locus YOR270C, strain vph1, active compounds read low 0.875 | S. cerevisiae deletion strains, locus YOR290C, strain snf2, active compounds read low 0.907 | S. cerevisiae deletion strains, locus YOR316C, strain cot1, active compounds read low 0.989 | S. cerevisiae deletion strains, locus YPL051W, strain arl3, active compounds read low 0.928 | S. cerevisiae deletion strains, locus YPL055C, strain LGE1, active compounds read low 1.17 | S. cerevisiae deletion strains, locus YPL078C, strain atp4, active compounds read low 0.923 | S. cerevisiae deletion strains, locus YPL106C, strain sse1, active compounds read low 0.932 | S. cerevisiae deletion strains, locus YPL240C, strain hsp82, active compounds read low 0.967 | S. cerevisiae deletion strains, locus YPL241C, strain CIN2, active compounds read low 0.998 | S. cerevisiae deletion strains, locus YPL256C, strain CLN2, active compounds read low 0.985 | S. cerevisiae deletion strains, locus YPR119W, strain clb2, active compounds read low 0.966 | S. cerevisiae deletion strains, locus YPR141C, strain kar3, active compounds read low 0.975 | S. cerevisiae deletion strains, locus YPR163C, strain tif3, active compounds read low 0.987 | S. cerevisiae deletion strains, locus YPR167C, strain met16, active compounds read low 0.984 | S. cerevisiae deletion strains, strain wtn01, active compounds read low 0.996 | S. cerevisiae strains, strain wild type, active compounds read low 1.07
active: S. cerevisiae deletion strains, locus YLR039C, strain RIC1, active compounds read low 1.38 [resistant]
